Assay results reported in PubChem BioAssay AID2315 (National Center for Advancing Translational Sciences (NCATS), 2010).
In all, about 290,000 compounds went through this assay and about 27,000 (9.3%) were called active. Rule as the data show it: active = inhibition mostly above about 28% (no sharp cut-off); inactive = mostly below about 43%. The full list was thinned out, with actives kept by preference.

Test: A qHTS for Small Molecule Inhibitors of Shiga Toxin; as to inhibition: 0% is about no effect
Conditions: Vero cells, Shiga toxin protein synthesis inhibition reporter; at 38.7 µM, stronger effect = higher value

Row | Compound | inhibition
1 | COCCNC(=O)CCCN1C(=O)c2ccccc2Sc2ncccc21 | -19.8% (inactive)
2 | CCOC(=O)C1CCN(C(=O)C2CCCN(S(=O)(=O)c3ccc(OC)c(Cl)c3)C2)CC1 (stereo not drawn) | -2.72% (inactive)
3 | COC(=O)CN1C(=O)[C@H]2[C@@H](/C=C/c3ccccc3)N3C(=O)CN(Cc4ccccc4)C(=O)[C@@]3(Cc3ccccc3)[C@H]2C1=O | -2.54% (inactive)
4 | N=C1C(c2nc3ccccc3[nH]2)=C(O)CN1NC(=O)c1c[nH]c2ccccc12 | -8.44% (inactive)
5 | CC(=O)Nc1ccc(S(=O)(=O)Nc2nc(-c3ccc(C(C)(C)C)cc3)cs2)cc1 | -13.5% (inactive)
6 | CC1CCN(C(=O)/C(=C\c2ccccc2F)NC(=O)c2ccccc2)CC1 | -2.65% (inactive)
7 | Cc1ccc(S(=O)(=O)NCCC(=O)Nc2ccc(C)c(Cl)c2)cc1C | -2.35% (inactive)
8 | COc1ccc2cc(S(=O)(=O)Nc3ccccn3)ccc2c1 | -1.18% (inactive)
9 | CS(=O)(=O)Nc1cccc(C2=NN(C(=O)c3cccc(F)c3)C(c3cccs3)C2)c1 (stereo not drawn) | -7.67% (inactive)
10 | COC(=O)c1cc(-c2cccs2)nc2ccccc12 | -1.63% (inactive)
11 | Cc1cc(=O)[nH]c(SCC(=O)N2c3ccccc3CC2C)n1 (stereo not drawn) | -7.96% (inactive)
12 | CC1CCCCN1CCCNc1ccc(C(CC(N)=O)NC(=O)c2ccccc2)cc1[N+](=O)[O-] (stereo not drawn) | -3.52% (inactive)
13 | CC1CCC2CCCCC2N1C(=O)c1cc([N+](=O)[O-])cc([N+](=O)[O-])c1 (stereo not drawn) | -16.8% (inactive)
14 | CCn1cc(C(=O)NCC(=O)NC(C)(C)CO)c(=O)c2cc3c(cc21)OCO3 | -1.71% (inactive)
15 | COc1ccc(OCC(=O)Nc2ccc(NC(=O)c3ccco3)c(C)c2)cc1 | 19.3% (inactive)
16 | COc1ccc(C(=O)NC(C)c2nccs2)cc1OC1CCN(C(C)C)CC1 (stereo not drawn) | -1.47% (inactive)
17 | COc1cccc(-c2nc3cc(C)ccc3o2)c1 | 65% (active)
18 | O=C(NC1CCCC1)C(c1ccco1)N(C(=O)c1ccco1)c1ccc(F)cc1 (stereo not drawn) | 8.42% (inactive)
19 | O=C(CSc1ncnc2c1oc1ccccc12)NC1CCCC1 | -5.84% (inactive)
20 | CC(C(=O)c1ccc(-c2ccccc2)cc1)[n+]1cccc(Br)c1 (stereo not drawn) | -5.48% (inactive)

Row | Compound | inhibition
21 | S=C1NC(c2ccccc2)=NCN1c1ccc(Br)cc1 | 29.2% (inactive)
22 | Cc1ccc(C)c(S(=O)(=O)Nc2cccc(-n3cnnn3)c2)c1 | 23.9% (inactive)
23 | CC(=O)NCCc1ccc(S(=O)(=O)Nc2ccc(C)c(S(=O)(=O)N3CCOCC3)c2)cc1 | -1.5% (inactive)
24 | Cc1ccc(S(=O)(=O)/N=C(/Nc2ccccn2)c2ccc(Cl)cc2)cc1 | 31.5% (active)
25 | N#Cc1ccc(-c2ccc(F)cc2)nc1Sc1ccccc1 | -10% (inactive)
26 | COCCCn1c(CCC(=O)O)ccc1-c1ccc(F)cc1 | 13% (inactive)
27 | Cc1ccc(OCCCC(=O)NC(C)c2ccccc2)c(C)c1 (stereo not drawn) | 7.36% (inactive)
28 | NNC(=O)CNC(c1ccccc1)c1cc(Cl)ccc1NC(=O)c1ccccc1 (stereo not drawn) | -4.52% (inactive)
29 | COc1cc(NC(=O)c2ccc(-c3csc(C)n3)cc2)c(OC)cc1Cl | -19.7% (inactive)
30 | CCCc1cc(-c2n[nH]c(=S)n2CC)c2ccccc2n1 | -6.2% (inactive)
31 | COc1ccc(OC)c(C(O)c2nc3ccccc3n2C)c1 (stereo not drawn) | -12.2% (inactive)
32 | CC1CN(C(=S)Nc2ccc(Br)cc2Cl)CC(C)O1 (stereo not drawn) | -7.71% (inactive)
33 | CCOc1cc(/C=N/O)ccc1OCc1ccccc1F | 40.7% (active)
34 | CCOC(=O)Cn1c(=O)sc2cccc(Cl)c21 | -13.7% (inactive)
35 | Cc1ccc2nc(-c3ccc(NC(=O)CN(C)S(=O)(=O)c4ccccc4)cc3)sc2c1 | 84.9% (active)
36 | CCOC(=O)C1C/C(=C\C(C)=O)c2cccc(C(F)(F)F)c2O1 (stereo not drawn) | inactive
37 | CC(=O)c1ccc(NC(=O)CCc2nnc3ccc(NCc4ccco4)nn23)cc1 | 49.7% (active)
38 | Cc1ccc(C2Nc3cccc4cccc(c34)N2)cc1 | -10.1% (inactive)
39 | Cc1ccc2c(CC(=O)NCc3cccs3)coc2c1 | 77.5% (active)
40 | CCN(C(=O)COc1ccc(C(=O)c2ccccc2)cc1)c1ccccc1 | -10.2% (inactive)

Row | Compound | inhibition
41 | CCOc1ccc2nc(N(CCCN(C)C)C(=O)c3ccc(C(=O)c4ccccc4)cc3)sc2c1 | -6% (inactive)
42 | COc1ccc(-c2cn3ccc(C)cc3n2)cc1 | -17.1% (inactive)
43 | CC(CC(=O)N1CCN(S(=O)(=O)c2ccccc2)CC1)n1cncn1 (stereo not drawn) | -9.3% (inactive)
44 | CC1(C)CCSC(/C=C/c2ccccc2)=N1 | 52.2% (active)
45 | COc1cc([N+](=O)[O-])cc([N+](=O)[O-])c1NC(=O)N1CCOCC1 | -11.6% (inactive)
46 | Cc1nn(Cc2ccccc2)c(Cl)c1C(=O)OC1CCOC1=O (stereo not drawn) | -17.1% (inactive)
47 | COc1cccc(CC(=O)Nc2ccc(-c3csc(C)n3)cc2)c1 | 28.8% (active)
48 | COC(=O)c1ccc(N2CCOCC2)c(NC(=O)c2ccc(Br)o2)c1 | 31.4% (inactive)
49 | O=C(Cc1cccs1)N1CCCC(c2nc(-c3ccc(S(=O)(=O)N4CCCC4)cc3)no2)C1 (stereo not drawn) | -10.3% (inactive)
50 | N#Cc1cccc(CN2CCC(=O)N(CCO)CC2)c1 | 2.03% (inactive)
51 | C=CCn1c(SCc2ccc(C(=O)NCCO)cc2)nc2ccccc2c1=O | -5.58% (inactive)
52 | Cc1cccc(N2C(=O)N3[C@H](c4ccc(F)cc4)[C@@H]4C(=O)N(C5CCCCC5)C(=O)[C@@H]4[C@]3(Cc3ccccc3)C2=O)c1 | -2.98% (inactive)
53 | O=C(COc1ccc(Cl)cc1)Nc1ccc2c(c1)OCO2 | 71.8% (active)
54 | CNc1nc(Nc2ccc(C)c(Cl)c2)nc(N)c1[N+](=O)[O-] | 68.3% (active)
55 | COc1ccccc1CCNC(=O)c1cnccn1 | 10.7% (inactive)
56 | COC1=C(N2CCOCC2)C(=O)c2ccccc2C1=O | -6.31% (inactive)
57 | COc1ccc(NC(=O)CCCN2C(=O)C(c3ccccc3)Oc3cccnc32)cc1 (stereo not drawn) | -5.94% (inactive)
58 | CNC(=O)C1CCN(S(=O)(=O)c2c(C)noc2/C=C/c2cccc(C)c2)CC1 | -9.45% (inactive)
